Source: PubChem BioAssay AID1159580 (chemical genetic matrix, 2015)
Out of some 5,500 compounds screened, about 2,000 (36%) were called active. About 18% were inconclusive and are not listed. Rule as the data show it: active = normalized growth mostly below about 0.91 (no sharp cut-off); inconclusive = no clear call, values can overlap the other calls; inactive = mostly above about 0.92. Some of the results follow.

Experiment: chemical genetic growth profiling, strain panel (AID 1159580);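 also: tested at 20 µM; growth read once vehicle control cultures reached saturation at 30 °C; 1 = growth at the plate median or of vehicle wells; lower values mean less growth of the strain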
Conditions: growth OD
[1] = S. cerevisiae deletion strains, locus YBR021W, strain FUR4, stronger effect = lower value
[2] = S. cerevisiae deletion strains, locus YBR229C, strain ROT2, stronger effect = lower value
[3] = S. cerevisiae deletion strains, locus YCL029C, strain bik1, stronger effect = lower value
[4] = S. cerevisiae deletion strains, locus YDL035C, strain GPR1, stronger effect = lower value
[5] = S. cerevisiae deletion strains, locus YDL074C, strain BRE1, stronger effect = lower value
[6] = S. cerevisiae deletion strains, locus YDL101C, strain DUN1, stronger effect = lower value
[7] = S. cerevisiae deletion strains, locus YDL134C, strain PPH21, stronger effect = lower value
[8] = S. cerevisiae deletion strains, locus YDL185W, strain tfp1, stronger effect = lower value
[9] = S. cerevisiae deletion strains, locus YDL192W, strain arf1, stronger effect = lower value
[10] = S. cerevisiae deletion strains, locus YDR101C, strain arx1, stronger effect = lower value
[11] = S. cerevisiae deletion strains, locus YDR162C, strain NBP2, stronger effect = lower value
[12] = S. cerevisiae deletion strains, locus YDR318W, strain mcm21, stronger effect = lower value
[13] = S. cerevisiae deletion strains, locus YDR388W, stronger effect = lower value
[14] = S. cerevisiae deletion strains, locus YDR502C, strain sam2, stronger effect = lower value
[15] = S. cerevisiae deletion strains, locus YEL061C, strain CIN8, stronger effect = lower value
[16] = S. cerevisiae deletion strains, locus YER110C, stronger effect = lower value
[17] = S. cerevisiae deletion strains, locus YER155C, strain BEM2, stronger effect = lower value
[18] = S. cerevisiae deletion strains, locus YER167W, strain BCK2, stronger effect = lower value
[19] = S. cerevisiae deletion strains, locus YGL078C, strain dbp3, stronger effect = lower value
[20] = S. cerevisiae deletion strains, locus YGL086W, strain mad1, stronger effect = lower value
[21] = S. cerevisiae deletion strains, locus YGL248W, strain PDE1, stronger effect = lower value
[22] = S. cerevisiae deletion strains, locus YGR078C, strain PAC10, stronger effect = lower value
[23] = S. cerevisiae deletion strains, locus YGR135W, strain pre9, stronger effect = lower value
[24] = S. cerevisiae deletion strains, locus YGR229C, strain SMI1, stronger effect = lower value
[25] = S. cerevisiae deletion strains, locus YGR252W, strain gcn5, stronger effect = lower value
[26] = S. cerevisiae deletion strains, locus YHR030C, strain SLT2, stronger effect = lower value
[27] = S. cerevisiae deletion strains, locus YHR079C, strain IRE1 (second series), stronger effect = lower value
[28] = S. cerevisiae deletion strains, locus YHR094C, strain hxt1, stronger effect = lower value
[29] = S. cerevisiae deletion strains, locus YHR200W, strain rpn10, stronger effect = lower value
[30] = S. cerevisiae deletion strains, locus YIL066C, strain RNR3, stronger effect = lower value
[31] = S. cerevisiae deletion strains, locus YIL073C, strain SPO22, stronger effect = lower value
[32] = S. cerevisiae deletion strains, locus YIL125W, strain kgd1, stronger effect = lower value
[33] = S. cerevisiae deletion strains, locus YIR030C, strain dcg1, stronger effect = lower value
[34] = S. cerevisiae deletion strains, locus YJL095W, strain BCK1, stronger effect = lower value
[35] = S. cerevisiae deletion strains, locus YJL134W, strain LCB3, stronger effect = lower value
[36] = S. cerevisiae deletion strains, locus YJL168C, strain set2, stronger effect = lower value
[37] = S. cerevisiae deletion strains, locus YJL187C, strain SWE1 (second series), stronger effect = lower value
[38] = S. cerevisiae deletion strains, locus YJR043C, strain POL32, stronger effect = lower value
[39] = S. cerevisiae deletion strains, locus YKL009W, strain mrt4, stronger effect = lower value
[40] = S. cerevisiae deletion strains, locus YKL068W, stronger effect = lower value
[41] = S. cerevisiae deletion strains, locus YKL085W, strain MDH1 (second series), stronger effect = lower value
[42] = S. cerevisiae deletion strains, locus YKL085W, strain MDH1, stronger effect = lower value
[43] = S. cerevisiae deletion strains, locus YKL190W, strain CNB1, stronger effect = lower value
[44] = S. cerevisiae deletion strains, locus YKR001C, strain vps1, stronger effect = lower value
[45] = S. cerevisiae deletion strains, locus YLR039C, strain RIC1, stronger effect = lower value
[46] = S. cerevisiae deletion strains, locus YLR058C, strain SHM2, stronger effect = lower value
[47] = S. cerevisiae deletion strains, locus YLR102C, strain apc9, stronger effect = lower value
[48] = S. cerevisiae deletion strains, locus YLR262C, strain YPT6, stronger effect = lower value
[49] = S. cerevisiae deletion strains, locus YLR268W, strain sec22, stronger effect = lower value
[50] = S. cerevisiae deletion strains, locus YLR330W, strain CHS5, stronger effect = lower value
[51] = S. cerevisiae deletion strains, locus YLR342W, strain FKS1 (second series), stronger effect = lower value
[52] = S. cerevisiae deletion strains, locus YLR371W, strain rom2, stronger effect = lower value
[53] = S. cerevisiae deletion strains, locus YLR418C, strain cdc73, stronger effect = lower value
[54] = S. cerevisiae deletion strains, locus YML016C, strain PPZ1, stronger effect = lower value
[55] = S. cerevisiae deletion strains, locus YML032C, strain rad52, stronger effect = lower value
[56] = S. cerevisiae deletion strains, locus YML124C, strain tub3, stronger effect = lower value
[57] = S. cerevisiae deletion strains, locus YMR078C, strain ctf18, stronger effect = lower value
[58] = S. cerevisiae deletion strains, locus YMR223W, strain ubp8, stronger effect = lower value
[59] = S. cerevisiae deletion strains, locus YMR307W, strain GAS1, stronger effect = lower value
[60] = S. cerevisiae deletion strains, locus YNL067W, strain RPL9B, stronger effect = lower value
[61] = S. cerevisiae deletion strains, locus YNL233W, strain BNI4, stronger effect = lower value
[62] = S. cerevisiae deletion strains, locus YNL250W, strain rad50, stronger effect = lower value
[63] = S. cerevisiae deletion strains, locus YNL271C, strain bni1, stronger effect = lower value
[64] = S. cerevisiae deletion strains, locus YNL298W, strain CLA4, stronger effect = lower value
[65] = S. cerevisiae deletion strains, locus YNL307C, strain MCK1, stronger effect = lower value
[66] = S. cerevisiae deletion strains, locus YNL322C, strain KRE1, stronger effect = lower value
[67] = S. cerevisiae deletion strains, locus YNR052C, strain pop2, stronger effect = lower value
[68] = S. cerevisiae deletion strains, locus YOL006C, strain TOP1, stronger effect = lower value
[69] = S. cerevisiae deletion strains, locus YOL012C, strain htz1
[70] = S. cerevisiae deletion strains, locus YOL147C, strain pex11, stronger effect = lower value
[71] = S. cerevisiae deletion strains, locus YOR061W, strain CKA2, stronger effect = lower value
[72] = S. cerevisiae deletion strains, locus YOR069W, strain VPS5, stronger effect = lower value
[73] = S. cerevisiae deletion strains, locus YOR136W, strain idh2, stronger effect = lower value
[74] = S. cerevisiae deletion strains, locus YOR144C, strain elg1, stronger effect = lower value
[75] = S. cerevisiae deletion strains, locus YOR184W, strain ser1, stronger effect = lower value
[76] = S. cerevisiae deletion strains, locus YOR316C, strain cot1, stronger effect = lower value
[77] = S. cerevisiae deletion strains, locus YPL055C, strain LGE1, stronger effect = lower value
[78] = S. cerevisiae deletion strains, locus YPL241C, strain CIN2, stronger effect = lower value
[79] = S. cerevisiae deletion strains, locus YPR119W, strain clb2, stronger effect = lower value
[80] = S. cerevisiae deletion strains, locus YPR141C, strain kar3, stronger effect = lower value
[81] = S. cerevisiae deletion strains, locus YPR163C, strain tif3, stronger effect = lower value
[82] = S. cerevisiae deletion strains, locus YPR167C, strain met16, stronger effect = lower value
[83] = S. cerevisiae deletion strains, strain wtn01, stronger effect = lower value
[84] = S. cerevisiae strains, strain wild type, stronger effect = lower value

Measured: normalized growth

CC(C)N(C(=O)SCC(Cl)=C(Cl)Cl)C(C)C
inactive: S. cerevisiae deletion strains, locus YAL013W, strain DEP1, stronger effect = lower value 1.01 | [1] 1.01 | [2] 1.01 | [3] 1.01 | [4] 1.01 | [5] 1.04 | [6] 1.02 | [7] 1.02 | [8] 0.999 | [9] 0.998 | [10] 0.998 | S. cerevisiae deletion strains, locus YDR150W, strain NUM1, stronger effect = lower value 1.02 | [11] 1.02 | [12] 1 | [13] 1 | [14] 1 | [15] 1.01 | [16] 0.998 | [17] 1.02 | [18] 1.03 | [19] 0.996 | [20] 1.01 | [21] 1.02 | [22] 1.02 | [23] 0.995 | [24] 1.04 | [25] 0.945 | [26] 1.02 | [27] 1 | [28] 1.01 | [29] 1 | [30] 1.02 | [31] 1.04 | [32] 1 | [33] 1 | [34] 1.03 | [35] 1.02 | [36] 1 | [37] 1.01 | [38] 1.01 | S. cerevisiae deletion strains, locus YJR075W, strain HOC1, stronger effect = lower value 1.03 | [39] 1.01 | [40] 1.01 | [41] 1.01 | [42] 1.01 | [43] 1.04 | [44] 0.987 | [45] 0.9 | [46] 1.01 | [47] 1.01 | [48] 0.977 | [49] 0.981 | [50] 1.01 | [51] 1.02 | [52] 1 | [53] 0.996 | [54] 1.02 | [55] 1 | [56] 1 | [57] 1.01 | [58] 0.998 | S. cerevisiae deletion strains, locus YMR263W, strain SAP30, stronger effect = lower value 1.03 | [59] 1.01 | [60] 1.02 | S. cerevisiae deletion strains, locus YNL128W, strain TEP1, stronger effect = lower value 1.02 | S. cerevisiae deletion strains, locus YNL153C, strain GIM3, stronger effect = lower value 1.01 | [61] 1.02 | [62] 0.999 | [63] 1 | [64] 0.986 | [65] 0.979 | [66] 1.01 | [67] 1 | [68] 1.08 | [69] 0.763 | [70] 1 | [71] 1.02 | [72] 1.02 | [73] 0.996 | [74] 1.01 | [75] 0.99 | [76] 1.01 | [77] 1.04 | [78] 1.02 | [79] 1 | [80] 1 | [81] 0.998 | [82] 1.01 | [83] 0.998 | [84] 1.01

COc1cc2c(c(OC)c1OC)-c1ccc(O)c(=O)cc1[C@@H](NC(C)=O)CC2
inactive: [1] 0.865 | [2] 0.962 | [3] 0.982 | [9] 0.978 | [12] 0.94 | [13] 1 | [14] 0.93 | [16] 1.03 | [17] 0.98 | [19] 0.957 | [23] 0.945 | [25] 0.879 | [28] 0.988 | [29] 0.977 | [33] 0.988 | [36] 1 | [39] 0.984 | [40] 0.968 | [47] 1.02 | [48] 0.72 | [51] 0.801 | [52] 0.933 | [53] 0.841 | [55] 1 | [56] 1 | [57] 1.01 | [58] 0.938 | [62] 0.968 | [65] 1.01 | [67] 0.961 | [69] 0.984 | [70] 1.01 | [73] 0.988 | [74] 0.97 | [75] 1 | [76] 1.02 | [79] 1.03 | [80] 0.997 | [81] 1.01 | [82] 0.929
active: [4] 0.543 | [5] 0.515 | [6] 0.715 | [7] 0.87 | [8] 0.323 | [10] 0.904 | [11] 0.382 | [15] 0.819 | [18] 0.798 | [20] 0.882 | [21] 0.744 | [22] 0.729 | [24] 0.247 | [26] 0.879 | [27] 0.851 | S. cerevisiae deletion strains, locus YHR129C, strain ARP1, stronger effect = lower value 0.764 | [30] 0.543 | [31] 0.355 | [32] 0.881 | [34] 0.722 | [35] 0.913 | [37] 0.59 | [38] 0.55 | [41] 0.91 | [42] 0.91 | [43] 0.593 | [44] 0.889 | [45] 0.454 | [46] 0.691 | [49] 0.852 | [50] 0.886 | [54] 0.829 | [59] 0.577 | [60] 0.732 | [61] 0.81 | [63] 0.843 | [64] 0.891 | [66] 0.639 | [68] 0.198 | [71] 0.753 | [72] 0.896 | [77] 0.436 | [78] 0.9 | [83] 0.881 | [84] 0.285
